# Results reported in PubChem BioAssay (NCATS).
# Values joined by “and” are separate entries in the source; they are usually repeats but may differ in a detail not shown here. Identical values can stand only once. Results filed as inconclusive are left out. Values without a mark were called inactive. Active and inactive are the calls of the source. Calls come from the whole dose curve; as a rule, active = well fitted cell-killing curve with a large enough effect; inconclusive = small, poorly fitted or top-dose-only effect, or effect the other way; inactive = flat fitted curve, though single readings scatter.
# Experiment: qHTS assay for cell viability of HEK293 cells (AID 743288); note: nearly all actives have a fitted effect of over 50% in size
# Conditions: ATP luminescence (CellTiter-Glo), 18 h; max response: stronger effect = lower value
# Excerpt: National Center for Advancing Translational Sciences [NCATS]
# NIH Chemical Genomics Center [NCGC]
# U.S. Environmental Protection Agency [EPA]
# National Institutes of Environmental Health Sciences [NIEHS]
# National Toxicology Program [NTP]
# U.S. Food and Drug Administration [FDA]
# The CellTiter-Glo Luminescent Cell Viability Assay (Promega, Madison, WI) is a homogeneous method to determine the number of viable cells in culture based on quantitation of the ATP present, which signals the presence of metabolically active cells. This cell viability assay was used to screen environmental chemicals in the Hek293 cell line.
# Tox21 Assay Protocol Summary:
# Cell viability after compound treatment was measured using a luciferase-coupled ATP quantitation assay (CellTiter-Glo viability assay, Promega, Madison, WI) in parental HEK293 cells. Total intracellular ATP content corresponds to the number of metabolically competent cells after compound treatment. The cells were dispensed at 2,000 cells/5 uL/well in 1,536-well white/solid bottom assay plates using a Flying Reagent Dispenser (Aurora Discovery, San Diego, CA). The cells were incubated a minimum of 5 h at 37 C, followed by the addition of 23 nL of compounds dissolved in DMSO, positive controls or DMSO only using a pintool work station (Kalypsys, San Diego, CA). The assay plates were incubated for 18 h at 37 C, followed by the addition of 5 uL/well of CellTiter-Glo reagent. After 30 min incubation at room temperature, the luminescence intensity of the plates was measured using a ViewLux plate reader (PerkinElmer, Shelton, CT).
# % is set by controls: 0 for no effect and ±100 for the full control effect; potency is the fitted concentration of half-maximal effect.
SMILES,Potency,max response
CC(=O)[O][Hg][c]1ccccc1,7.08 µM (active) and 22.4 µM (active),–
Nc1ccc(Cl)cc1N,–,-8.79% and -16.5%
O=[N+]([O-])c1c2ccccc2cc2ccccc12,–,-0.948%
CCCCCCCCc1ccc(O)cc1,–,-15.8% and -26%
CC(C)(O)C(=O)Nc1ccc([N+](=O)[O-])c(C(F)(F)F)c1,–,-8.24%
CCCCC(CC)COC(=O)c1ccccc1C(=O)OCC(CC)CCCC (stereo not given),–,-14% and -11%
CCO/N=C(\CC)C1=C(O)CC(c2c(C)cc(C)cc2C)CC1=O (stereo not given),–,-20.6%
O=C(O)C(Cl)Cl,–,-7.67% and 1.66%
O=C(O)CCCOc1ccc(Cl)cc1Cl,–,-3.48%
CS(=O)(=O)c1ccc(C(=O)C2C(=O)CCCC2=O)c([N+](=O)[O-])c1,–,-4.44%
O=C(Nc1ccccc1-c1ccc(Cl)cc1)c1cccnc1Cl,–,-25.4%
Nc1ccc([N+](=O)[O-])cc1,–,-4.75%
CO/C=C(/C(=O)OC)c1ccccc1Oc1cc(Oc2ccccc2C#N)ncn1,–,-25.4%
COCCOCCO,–,-8% and -15.7%
Cc1cc(O)ccc1Cl,–,-2.31%
CN(C)[C@@H]1C(=O)C(C(N)=O)=C(O)[C@@]2(O)C(=O)C3=C(O)c4c(O)cccc4[C@@](C)(O)[C@H]3[C@H](O)[C@@H]12,–,-3.99% and -10.9% and -2.39%
CCCCCCCCCCCCCCCC[N+](C)(C)C,–,-5.85%
CCOP(=O)(NC(C)C)Oc1ccc(SC)c(C)c1 (stereo not given),–,-28.9% and -13.9%
O=[N+]([O-])c1c(Cl)c(Cl)cc(Cl)c1Cl,–,-0.234%
O=C(O)c1cc(Oc2ccc(C(F)(F)F)cc2Cl)ccc1[N+](=O)[O-],–,-14.8%

SMILES,Potency,max response
Nc1c(Cl)c(Cl)c(Cl)c(Cl)c1Cl,–,-4.75%
CCCCOC(=O)c1ccccc1C(=O)OCc1ccccc1,–,-13.6% and -13.5%
CC(C)Oc1cccc(NC(=O)c2ccccc2C(F)(F)F)c1,–,-13.1%
Nc1ccc(Sc2ccc(N)cc2)cc1,–,1.17% and -4.98%
C=CC(=O)NCNC(=O)C=C,–,3.56% and -2.17%
O=S(=O)(O)C(F)(F)C(F)(F)C(F)(F)C(F)(F)C(F)(F)C(F)(F)C(F)(F)C(F)(F)F,–,-7.88% and -13.4%
COc1nn(CSP(=S)(OC)OC)c(=O)s1,–,-26%
C=CCC1=C(C)C(OC(=O)C2C(C=C(C)C)C2(C)C)CC1=O (stereo not given),–,-9.9% and -17.4%
COc1ccc(C(c2ccc(OC)cc2)C(Cl)(Cl)Cl)cc1,–,-23.2% and -28.9% and -19.6%
c1cc2ccc3cccc4ccc(c1)c2c34,–,-10.7% and -22.9%
O=C(O)COc1nc(Cl)c(Cl)cc1Cl,–,-10.3%
O=[N+]([O-])/N=C1\NCCN1Cc1ccc(Cl)nc1,–,-6.64%
OCCCBr,–,2.95%
CC(C)(C)C(O)C(Oc1ccc(Cl)cc1)n1cncn1 (stereo not given),–,-2.21%
CCCCCCCCCC(CC)c1ccc(S(=O)(=O)O)cc1 (stereo not given),–,-11.2% and -4.04%
Nc1ccc(N=Nc2ccccc2)cc1,–,-0.712%
O=C(O)COc1ccccc1,–,-7.91%
CN(C)NC(=O)CCC(=O)O,–,1.56% and -3.81%
O=[N+]([O-])c1cc([N+](=O)[O-])c2ccccc2c1,–,-3.94%
CCCN(CCC)c1c([N+](=O)[O-])cc(S(N)(=O)=O)cc1[N+](=O)[O-],–,-4.88%
